According to PubChem BioAssay (Tox21):
Inconclusive results are not listed. Active and inactive are the calls of the source. Unless noted, the call rests on the fitted dose curve; in most records, active means well fitted curve in the direction sought with a large enough effect in the repeat runs; inconclusive means weak or mixed curves; inactive means no such curve, though single readings can be large; an effect the other way counts as inactive or inconclusive.

Tests used:
[1] = A CellTox Green Cytotoxicity Assay to monitor cytotoxicity in HEK293 cells - 32 hour (AID 1224881); further: nearly all actives have a fitted effect of over 40% in size
Method in brief: (§1)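 Tox21 screen in HEK293: membrane-impermeant cyanine dye fluoresces on binding dead-cell DNA; compound pinned 5 h post-seeding, plates held at 37 C, signal read repeatedly through 40 h.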

[2] = A CellTox Green Cytotoxicity Assay to monitor cytotoxicity in HepG2 cells - 0 hour (AID 1224882); further: nearly all actives have a fitted effect of over 35% in size
Method in brief: (§2)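 Measurements at 0, 8, 16, 24, 32 and 40 h of treatment captured CellTox Green fluorescence in HepG2 cells that had been co-plated with reagent and preincubated 5 h at 37 C/5% CO2.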

[3] = A CellTox Green Cytotoxicity Assay to monitor cytotoxicity in HepG2 cells - 32 hour (AID 1224883); further: nearly all actives have a fitted effect of over 50% in size
Method in brief: as §2

[4] = A CellTox Green Cytotoxicity Assay to monitor cytotoxicity in HEK293 cells - 8 hour (AID 1224884); further: nearly all actives have a fitted effect of over 35% in size
Method in brief: as §1

[5] = qHTS RealTime-Glo MT Cell Viability Assay in HepG2 cells - 16 hour (AID 1224885); further: nearly all actives have a fitted effect of over 50% in size
Method in brief: (§3)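 HepG2 cells (600/well) were dispensed with RealTime-Glo reagents, incubated 5 h at 37 °C, then treated with compounds in DMSO for up to 40 h. Nonlytic NanoLuc luminescence reflecting viable cells was read at each stated time point.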

[6] = qHTS RealTime-Glo MT Cell Viability Assay in HEK293 cells - 8 hour (AID 1224887); further: top concentration of the series differs between compounds; nearly all actives have a fitted effect of over 50% in size
Method in brief: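 HEK293 + NanoLuc + prosubstrate, 600 cells/well; 5 h, 37 C/5% CO2; compound 23 nL in DMSO by pintool; 37 C; luminescence read at 0, 8, 16, 24, 32 and 40 h time points.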

[7] = A CellTox Green Cytotoxicity Assay to monitor cytotoxicity in HEK293 cells - 16 hour (AID 1224888); further: nearly all actives have a fitted effect of over 35% in size
Method in brief: as §1

[8] = qHTS RealTime-Glo MT Cell Viability Assay in HepG2 cells - 0 hour (AID 1224889); further: nearly all actives have a fitted effect of over 50% in size
Method in brief: as §3

[9] = A CellTox Green Cytotoxicity Assay to monitor cytotoxicity in HepG2 cells - 8 hour (AID 1224890); further: nearly all actives have a fitted effect of over 45% in size
Method in brief: as §2

[10] = qHTS assay to identify small molecule antagonists of the androgen receptor (AR) signaling pathway using the MDA cell line in the presence of 0.5 nM R1881 - cell viability counter screen (AID 1259242); further: nearly all actives have a fitted effect of over 45% in size
Method in brief: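 Concentration-response screen of compounds for toxicity in MDA-kb2 reporter cells: 16 hr at 37C with 0.5 nM R1881, endpoint live-cell protease fluorescence measured in the reporter wells.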

[11] = qHTS assay to identify small molecule HDAC inhibitors (AID 1259364);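 further: wild-type HCT-116 cells with endogenous class I/II HDAC activity; top concentration of the series differs between compounds; nearly all actives have a fitted effect of over 45% in size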
Method in brief: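 Screening used wild-type human colon HCT-116 cells incubated overnight, dosed with compounds for 2 hours, and assayed with a homogeneous luminogenic HDAC I/II reagent for 30 minutes at room temperature.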

[12] = qHTS assay to identify small molecule HDAC inhibitors - cell viability counter screen (AID 1259365)
Method in brief: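 After overnight seeding at 1,500 cells per well, wild-type HCT-116 cultures took up compounds in DMSO for 2hr at 37 C. Viable cell content came from luminescence with CellTiter-Glo.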

[13] = qHTS assay to identify small molecule agonists of the sonic hedgehog signaling (Shh) pathway - cell viability counter screen (AID 1259366); further: nearly all actives have a fitted effect of over 50% in size
Method in brief: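 Same-well cytotoxicity read. Gli1-Luc reporter 3T3 cells; compounds 24hr, 37C/5% CO2; CellTiter-Fluor fluorescence.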

[14] = qHTS assay to identify small molecule antagonists of the sonic hedgehog signaling (Shh) pathway - cell viability counter screen (AID 1259367); further: nearly all actives have a fitted effect of over 55% in size
Method in brief: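 Tox21 library chemicals were tested on a Gli1-Luc NIH/3T3 clone (2,000 cells/well) stimulated by conditioned medium; viability was quantified as fluorescence from CellTiter-Fluor reagent added at 23 hr.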

[15] = qHTS assay to identify small molecule agonists of the sonic hedgehog signaling (Shh) pathway (AID 1259368; calls by dose curve;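 further: NIH/3T3-derived 3T3Gli1-Luc cells carrying a stable Gli1-driven firefly luciferase reporter; series mostly up to about 92 µM; nearly all actives have a fitted effect of over 15% in size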)
Method in brief: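 Hedgehog pathway agonism scored by increased firefly luciferase luminescence in 3T3Gli1-Luc cells treated 24 hr at 37 C; detection used a 30 min room-temperature reagent incubation.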

[16] = qHTS assay to identify small molecule antagonists of the estrogen receptor alpha (ER-alpha) signaling pathway using the BG1 cell line in the presence of 0.1 nM 17-beta-estradiol - cell viability counter screen (AID 1259241); further: nearly all actives have a fitted effect of over 40% in size
Method in brief: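 Estradiol-stimulated (0.1 nM) VM7Luc4E2 cells exposed to compounds 22 hr; viability measured by fluorescence of cleaved CellTiter-Fluor substrate after 30 min.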

[17] = molecular target: Estrogen receptor (Homo sapiens) (UniProt P03372); experiment: qHTS assay to identify small molecule antagonists of the estrogen receptor alpha (ER-alpha) signaling pathway using the BG1 cell line in the presence of 0.1 nM 17-beta-estradiol (AID 1259244); further: nearly all actives have a fitted effect of over 50% in size
Sequence of Estrogen receptor (Homo sapiens) (P03372 whole entry, looked up): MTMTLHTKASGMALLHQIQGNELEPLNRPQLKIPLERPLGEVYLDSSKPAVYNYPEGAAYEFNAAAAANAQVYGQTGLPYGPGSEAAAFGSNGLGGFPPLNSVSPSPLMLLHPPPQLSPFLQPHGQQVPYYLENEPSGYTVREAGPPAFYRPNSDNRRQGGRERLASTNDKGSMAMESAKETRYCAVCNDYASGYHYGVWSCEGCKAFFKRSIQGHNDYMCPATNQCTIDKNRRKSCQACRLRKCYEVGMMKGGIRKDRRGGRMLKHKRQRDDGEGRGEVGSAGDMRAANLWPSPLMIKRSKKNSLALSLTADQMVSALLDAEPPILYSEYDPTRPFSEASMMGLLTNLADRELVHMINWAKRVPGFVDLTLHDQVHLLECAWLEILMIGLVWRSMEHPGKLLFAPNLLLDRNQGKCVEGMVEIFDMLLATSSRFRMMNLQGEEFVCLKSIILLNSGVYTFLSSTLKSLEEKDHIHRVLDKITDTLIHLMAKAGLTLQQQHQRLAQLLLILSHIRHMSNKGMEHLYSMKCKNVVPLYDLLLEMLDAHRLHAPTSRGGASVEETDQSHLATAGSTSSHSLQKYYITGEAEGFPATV
Method in brief: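 Compounds were tested against 0.1 nM (final) 17beta-estradiol in VM7Luc4E2 cells, which express full-length ER-alpha and an ERE-luciferase reporter; luminescence was recorded following 22 h exposure.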

[18] = qHTS assay to identify small molecule phospholipidosis (PLD) inducers (AID 1259344; active means well fitted curve in the direction sought with a large enough effect; an effect the other way counts as inactive or inconclusive)
Method in brief: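 Image-based: LipidTOX Red pit count/intensity per well and per cell; HepG2, 24 h compound at 37 C, PFA fixation, Hoechst counterstain.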

[19] = qHTS RealTime-Glo MT Cell Viability Assay in HEK293 cells - 24 hour (AID 1224886)
Method in brief: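 HEK293 cells seeded with NanoLuc/prosubstrate reagent, rested 5 h at 37 C, then dosed and kept at 37 C up to 40 h. Nonlytic real-time luminescence from viable cells read at 0, 8, 16, 24, 32 and 40 h.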

[20] = molecular target: Androgen receptor (Homo sapiens) (UniProt P10275); experiment: qHTS assay to identify small molecule antagonists of the androgen receptor (AR) signaling pathway using the MDA cell line in the presence of 0.5 nM R1881 (AID 1259243); further: nearly all actives have a fitted effect of over 50% in size
Sequence of Androgen receptor (Homo sapiens) (P10275 whole entry, looked up): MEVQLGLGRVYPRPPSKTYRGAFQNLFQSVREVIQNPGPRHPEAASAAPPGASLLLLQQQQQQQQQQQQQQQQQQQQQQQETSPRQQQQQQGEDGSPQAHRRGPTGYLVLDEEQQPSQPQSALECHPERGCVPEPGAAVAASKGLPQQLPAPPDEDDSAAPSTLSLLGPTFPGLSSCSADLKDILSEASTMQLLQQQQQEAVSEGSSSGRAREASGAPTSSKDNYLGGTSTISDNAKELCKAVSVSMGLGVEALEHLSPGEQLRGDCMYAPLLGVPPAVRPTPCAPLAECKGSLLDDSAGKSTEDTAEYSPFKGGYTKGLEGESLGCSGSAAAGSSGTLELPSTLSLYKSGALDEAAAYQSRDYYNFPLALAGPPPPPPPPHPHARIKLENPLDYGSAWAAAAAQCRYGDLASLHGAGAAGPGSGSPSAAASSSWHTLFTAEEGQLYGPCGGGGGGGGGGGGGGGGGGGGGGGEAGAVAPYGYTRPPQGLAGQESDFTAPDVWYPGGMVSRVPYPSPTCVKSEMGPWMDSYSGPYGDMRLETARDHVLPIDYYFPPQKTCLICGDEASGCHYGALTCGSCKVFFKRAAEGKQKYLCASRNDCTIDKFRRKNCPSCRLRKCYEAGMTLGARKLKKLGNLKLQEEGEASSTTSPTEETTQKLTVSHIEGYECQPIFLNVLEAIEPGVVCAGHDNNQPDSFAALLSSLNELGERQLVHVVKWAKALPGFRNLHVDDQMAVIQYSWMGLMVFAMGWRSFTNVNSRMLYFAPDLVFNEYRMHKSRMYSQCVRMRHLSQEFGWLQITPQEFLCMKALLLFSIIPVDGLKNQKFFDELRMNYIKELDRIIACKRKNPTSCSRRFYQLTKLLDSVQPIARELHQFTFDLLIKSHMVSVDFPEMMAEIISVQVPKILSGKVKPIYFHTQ
Method in brief: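 With R1881 held at 0.5 nM (final), compound effects on MMTV-luciferase expression in MDA-kb2 cells were scored by luminescence after a 16 hr, 37C incubation.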

Measured: Potency

Cc1ccccc1N=C(N)N=C(N)N
inactive: [1] | [2] | [3] | [4] | [5] | [6] | [7] | [8] | [9] | [10] | [11] | [12] | [13] | [14] | [15]

C=CCCC(=O)O
inactive: [1] | [2] | [3] | [4] | [5] | [6] | [7] | [9] | [16] | [10] | [17] | [11] | [12] | [13] | [14] | [15]

COc1cc(C(=O)NCc2ccc(OCCN(C)C)cc2)cc(OC)c1OC
inactive: [1] | [2] | [3] | [4] | [5] | [6] | [7] | [8] | [9] | [16] | [10] | [18] | [11] | [12] | [13] | [14] | [15]

COc1cc(C(=O)OC(COCCC(C)C)CN2CCOCC2)cc(OC)c1OC (stereo unspecified)
inactive: [1] | [2] | [3] | [4] | [5] | [6] | [7] | [8] | [9] | [16] | [10] | [17] | [18] | [11] | [12] | [13] | [14] | [15]

CC[N+](C)(CC)CCOC(=O)C1c2ccccc2Oc2ccccc21
inactive: [1] | [2] | [3] | [4] | [5] | [6] | [7] | [8] | [9] | [10] | [11] | [12] | [13] | [14] | [15]

CC(=O)N[C@H]1[C@H]([C@H](O)[C@H](O)CO)OC(C(=O)O)=C[C@@H]1N=C(N)N
inactive: [1] | [2] | [3] | [4] | [19] | [6] | [7] | [8] | [9] | [16] | [10] | [20] | [17] | [11] | [12] | [13] | [14] | [15]

c1ccc2sc(SN3CCOCC3)nc2c1
inactive: [1] | [2] | [3] | [4] | [5] | [6] | [7] | [8] | [9] | [10] | [18] | [13] | [14] | [15]

CCCCCCCCCCCCCCCCCCO
inactive: [1] | [2] | [3] | [4] | [5] | [6] | [7] | [8] | [9] | [16] | [10] | [17] | [18] | [11] | [12] | [13] | [14] | [15]
